In PubChem BioAssay (NCI):
About 83,000 compounds went through this panel and 20% of them were active in at least one assay; those are over-represented in the sample as a whole.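 The test compound was applied at a single concentration to cells in 96-well plates for 48 hours, and percent growth was recorded.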 Values without a mark were called inactive. Active and inactive are the calls of the source. How the source made its calls: active means growth percent below 10; inactive means the rest.

These compounds were tested on LOX IMVI melanoma (assay: NCI-60 one-dose screen, 48 h (100 = growth as untreated, 0 = no growth, -100 = all killed)). Conditions: 10 µM unless noted.

**Q.** With `Fc1ccc(-c2cc3nc(C(Cl)Cl)nc(-c4ccccc4)n3n2)cc1` as the compound, how does the growth read?
**A.** 86.9%

**Q.** For `O=C(c1ccc(Cl)cc1)C1[C@H](c2ccc(Cl)cc2)[C@@H](c2ccccc2)NC12C(=O)Nc1ccc(Br)cc12` (stereo partly specified), which growth is on record?
**A.** 15.3%

**Q.** How did the growth turn out when `COc1ccccc1C(=O)CSc1nc(Nc2ccc(S(N)(=O)=O)cc2)c2ccccc2n1` was run?
**A.** 16.1%

**Q.** For `CC(C)(C)Nc1nc2c(OCCc3ccccc3)cccn2c1-c1ccccc1Cl`, which growth is on record?
**A.** -96% (active)

**Q.** How did the growth turn out when `CNC(=O)c1cc(-c2ccc(NC(=O)Nc3ccc(N4CCOCC4)c(C(F)(F)F)c3)cc2)nc2cccnc12` was run?
**A.** 31.1%

**Q.** `CS(=O)(=O)c1ccc(-n2cc(/C=C/C(=O)c3ccc(NC(=O)CO[N+](=O)[O-])cc3)c(-c3ccc(Cl)cc3)n2)cc1` was tested. Which growth did it give?
**A.** 96.9%

**Q.** With `Cc1[nH]nc2ncc(C#Cc3cncc(C(=O)Nc4ccc(CN5CCN(C)CC5)c(C(F)(F)F)c4)c3)cc12` as the compound, how does the growth read?
**A.** -23.4% (active)

**Q.** `CCN1C(=S)N(CC)C2C1N=C(SC)N2/N=C/C=C/c1ccccc1[N+](=O)[O-]` (stereo unspecified) was tested. Which growth did it give?
**A.** 116%

**Q.** For `C/C(=C(/c1ccc(Cl)cc1)c1ccc(OCCN)cc1)c1ccc(C)cc1`, which growth is on record?
**A.** 105%

**Q.** How did the growth turn out when `O=[N+]([O-])c1ccc(O)c2ncccc12` was run?
**A.** 25.2%

**Q.** Which growth does the source give for `Cc1cc(=O)oc2cc(OCCCOc3ccc(/C=C/C(=O)Nc4ccc(Cl)cc4)cc3)ccc12` here?
**A.** 40.8%

**Q.** `Cc1ccc(-c2nc(C(Cl)Cl)nc3cc(-c4ccccc4)nn23)cc1` was tested. Which growth did it give?
**A.** 43.6%

**Q.** With `Nc1cc(-c2c[nH]c3ccc(F)cc23)nc2cc(-c3c[nH]c4ccc(F)cc34)nn12` as the compound, how does the growth read?
**A.** -18.8% (active)

**Q.** `COc1cccc(N2CCN(c3ncnc4c3[nH]c3ccc(F)cc34)C[C@@H]2C)c1` was tested. Which growth did it give?
**A.** 0.646% (active)

**Q.** `Cc1ccc(/C=C/c2nn3c(-c4ccco4)nnc3s2)cc1C` was tested. Which growth did it give?
**A.** 89.3%

**Q.** Which growth does the source give for `CCN1C(=S)N(CC)C2C1NN=C1SC(c3ccccc3)=CC(=O)N12` (stereo unspecified) here?
**A.** 100%

**Q.** How did the growth turn out when `CC(C)NC(=O)c1cc(-c2ccc(NC(=O)Nc3ccc(N4CCOCC4)c(C(F)(F)F)c3)cc2)nc2cccnc12` was run?
**A.** 47.9%

**Q.** For `Cn1cc(-c2cc(N)n3nc(-c4cn(C)c5ccc(Cl)cc45)cc3n2)c2cc(Cl)ccc21`, which growth is on record?
**A.** 11.3%

**Q.** How did the growth turn out when `NS(=O)(=O)c1cccc(Nc2nc(SCC(=O)c3ccc(Cl)cc3)nc3ccccc23)c1` was run?
**A.** 28.7%

**Q.** With `Cc1sc2c(c1C)c(=O)nc1c(-c3nc(-c4ccc(F)cc4)no3)n[nH]n12` as the compound, how does the growth read?
**A.** 93.7%

**Q.** How did the growth turn out when `CN1C(=O)N(c2ccccc2)C2N=C(N/N=C/c3ccccc3)SC21` (stereo unspecified) was run?
**A.** 23.2%

**Q.** Which growth does the source give for `O=C1C2=C(C(=O)c3c(O)cccc31)C(c1ccco1)c1sc(=O)[nH]c1S2` (stereo unspecified) here?
**A.** -2.86% (active)

**Q.** How did the growth turn out when `N[C@@H](Cc1cn(-c2c3ccccc3nc3ccccc23)nn1)C(=O)O` was run?
**A.** 106%

**Q.** For `Cc1sc2nc(NCc3ccccc3Cl)[nH]c(=O)c2c1C`, which growth is on record?
**A.** 68.8%

**Q.** With `COc1ccccc1/C=C/C=N/NC1=NC2C(S1)N(C)C(=O)N2C` (stereo unspecified) as the compound, how does the growth read?
**A.** 35.3%

**Q.** How did the growth turn out when `CC(=O)Nc1cc(F)cc(-c2ccc3[nH]cc(-c4ccccc4)c3n2)c1` was run?
**A.** -62.4% (active)

**Q.** How did the growth turn out when `O=C(CSc1nc2sc3c(c2c(=O)n1-c1ccc(Cl)cc1)CCCC3)N/N=C/c1ccc(F)cc1` was run?
**A.** 95.9%

**Q.** How did the growth turn out when `Cc1ccccc1NC(=O)/C=C/c1ccc(OCCOc2ccc3c(C)cc(=O)oc3c2)cc1` was run?
**A.** 88.5%

**Q.** For `CCN(CC)c1ccc(C=O)c(OCc2cn(CC(=O)Nc3ccc(Cl)cc3)nn2)c1`, which growth is on record?
**A.** 58.8%

**Q.** Which growth does the source give for `CC(C)(C)OC(=O)N1C(=O)c2c(c3c4ccccc4[nH]c3c3ccc4ccccc4c23)C1=O` here?
**A.** 57.5%

**Q.** With `O=C(CSc1nc2sc3c(c2c(=O)n1-c1ccc(Cl)cc1)CCCC3)NNC(=O)Nc1cccc(C(F)(F)F)c1` as the compound, how does the growth read?
**A.** -17% (active)

**Q.** `CC(=O)Oc1ccccc1C(=O)Nc1cc(C(C)C)ccc1C` was tested. Which growth did it give?
**A.** 12.4%

**Q.** `N#Cc1c(-c2ccc(Cl)cc2)nc(SCc2ccc(F)cc2)nc1N1CCNCC1` was tested. Which growth did it give?
**A.** -59.2% (active)

**Q.** For `COc1ccc(NC(=O)c2sc3nc(-c4cnccn4)cc(-c4cccs4)c3c2N)cc1`, which growth is on record?
**A.** 18.4%

**Q.** For `CNC(=O)c1cc(-c2ccc(NC(=O)Nc3ccc(N4CCN(C)CC4)c(C(F)(F)F)c3)cc2)nc2cccnc12`, which growth is on record?
**A.** -92.5% (active)

**Q.** With `O=C(CSc1nccc(=O)[nH]1)Nc1ccc(-c2nc3ccccc3[nH]2)cc1` as the compound, how does the growth read?
**A.** 96.9%

**Q.** For `O=C1c2c(c3c4cccnc4[nH]c3c3ccc4ccccc4c23)C(=O)N1CCO`, which growth is on record?
**A.** 51.7%

**Q.** `CN1CCN(Cc2ccc(NC(=O)c3cncc(C#Cc4cnc5ccc(N6CCSCC6)nn45)c3)cc2C(F)(F)F)CC1` was tested. Which growth did it give?
**A.** -89.8% (active)

The compounds below were run on SK-MEL-28 melanoma in the same assay as above. Conditions: 10 µM unless noted.

**Q.** `Fc1ccc(-c2cc3nc(C(Cl)Cl)nc(-c4ccccc4)n3n2)cc1` was tested. Which growth did it give?
**A.** -7.7% (active)

**Q.** Which growth does the source give for `O=C(c1ccc(Cl)cc1)C1[C@H](c2ccc(Cl)cc2)[C@@H](c2ccccc2)NC12C(=O)Nc1ccc(Br)cc12` (stereo partly specified) here?
**A.** 67.3%

**Q.** With `COc1ccccc1C(=O)CSc1nc(Nc2ccc(S(N)(=O)=O)cc2)c2ccccc2n1` as the compound, how does the growth read?
**A.** 96.8%

**Q.** With `CC(C)(C)Nc1nc2c(OCCc3ccccc3)cccn2c1-c1ccccc1Cl` as the compound, how does the growth read?
**A.** 0.829% (active)

**Q.** How did the growth turn out when `CNC(=O)c1cc(-c2ccc(NC(=O)Nc3ccc(N4CCOCC4)c(C(F)(F)F)c3)cc2)nc2cccnc12` was run?
**A.** 64.5%

**Q.** Which growth does the source give for `CS(=O)(=O)c1ccc(-n2cc(/C=C/C(=O)c3ccc(NC(=O)CO[N+](=O)[O-])cc3)c(-c3ccc(Cl)cc3)n2)cc1` here?
**A.** 66.1%

**Q.** Which growth does the source give for `Cc1[nH]nc2ncc(C#Cc3cncc(C(=O)Nc4ccc(CN5CCN(C)CC5)c(C(F)(F)F)c4)c3)cc12` here?
**A.** -11.4% (active)

**Q.** How did the growth turn out when `CCN1C(=S)N(CC)C2C1N=C(SC)N2/N=C/C=C/c1ccccc1[N+](=O)[O-]` (stereo unspecified) was run?
**A.** 105%

**Q.** `C/C(=C(/c1ccc(Cl)cc1)c1ccc(OCCN)cc1)c1ccc(C)cc1` was tested. Which growth did it give?
**A.** 99.6%

**Q.** Which growth does the source give for `O=[N+]([O-])c1ccc(O)c2ncccc12` here?
**A.** 29.1%

**Q.** With `Cc1cc(=O)oc2cc(OCCCOc3ccc(/C=C/C(=O)Nc4ccc(Cl)cc4)cc3)ccc12` as the compound, how does the growth read?
**A.** 75.8%

**Q.** How did the growth turn out when `Cc1ccc(-c2nc(C(Cl)Cl)nc3cc(-c4ccccc4)nn23)cc1` was run?
**A.** 1.35% (active)

**Q.** For `Nc1cc(-c2c[nH]c3ccc(F)cc23)nc2cc(-c3c[nH]c4ccc(F)cc34)nn12`, which growth is on record?
**A.** 109%

**Q.** For `COc1cccc(N2CCN(c3ncnc4c3[nH]c3ccc(F)cc34)C[C@@H]2C)c1`, which growth is on record?
**A.** -26.8% (active)

**Q.** With `Cc1ccc(/C=C/c2nn3c(-c4ccco4)nnc3s2)cc1C` as the compound, how does the growth read?
**A.** 104%

**Q.** How did the growth turn out when `CCN1C(=S)N(CC)C2C1NN=C1SC(c3ccccc3)=CC(=O)N12` (stereo unspecified) was run?
**A.** 99.5%

**Q.** For `CC(C)NC(=O)c1cc(-c2ccc(NC(=O)Nc3ccc(N4CCOCC4)c(C(F)(F)F)c3)cc2)nc2cccnc12`, which growth is on record?
**A.** 59.2%

**Q.** How did the growth turn out when `Cn1cc(-c2cc(N)n3nc(-c4cn(C)c5ccc(Cl)cc45)cc3n2)c2cc(Cl)ccc21` was run?
**A.** 76.7%

**Q.** For `NS(=O)(=O)c1cccc(Nc2nc(SCC(=O)c3ccc(Cl)cc3)nc3ccccc23)c1`, which growth is on record?
**A.** 89%

**Q.** Which growth does the source give for `Cc1sc2c(c1C)c(=O)nc1c(-c3nc(-c4ccc(F)cc4)no3)n[nH]n12` here?
**A.** 115%

**Q.** With `CN1C(=O)N(c2ccccc2)C2N=C(N/N=C/c3ccccc3)SC21` (stereo unspecified) as the compound, how does the growth read?
**A.** 61.3%

**Q.** For `O=C1C2=C(C(=O)c3c(O)cccc31)C(c1ccco1)c1sc(=O)[nH]c1S2` (stereo unspecified), which growth is on record?
**A.** -28.8% (active)

**Q.** `N[C@@H](Cc1cn(-c2c3ccccc3nc3ccccc23)nn1)C(=O)O` was tested. Which growth did it give?
**A.** 100%

**Q.** For `Cc1sc2nc(NCc3ccccc3Cl)[nH]c(=O)c2c1C`, which growth is on record?
**A.** 98.6%

**Q.** With `COc1ccccc1/C=C/C=N/NC1=NC2C(S1)N(C)C(=O)N2C` (stereo unspecified) as the compound, how does the growth read?
**A.** 56%

**Q.** `CC(=O)Nc1cc(F)cc(-c2ccc3[nH]cc(-c4ccccc4)c3n2)c1` was tested. Which growth did it give?
**A.** -67.5% (active)

**Q.** For `O=C(CSc1nc2sc3c(c2c(=O)n1-c1ccc(Cl)cc1)CCCC3)N/N=C/c1ccc(F)cc1`, which growth is on record?
**A.** 108%

**Q.** With `Cc1ccccc1NC(=O)/C=C/c1ccc(OCCOc2ccc3c(C)cc(=O)oc3c2)cc1` as the compound, how does the growth read?
**A.** 90.9%

**Q.** With `CCN(CC)c1ccc(C=O)c(OCc2cn(CC(=O)Nc3ccc(Cl)cc3)nn2)c1` as the compound, how does the growth read?
**A.** 92.7%

**Q.** `CC(C)(C)OC(=O)N1C(=O)c2c(c3c4ccccc4[nH]c3c3ccc4ccccc4c23)C1=O` was tested. Which growth did it give?
**A.** 63.2%

**Q.** For `O=C(CSc1nc2sc3c(c2c(=O)n1-c1ccc(Cl)cc1)CCCC3)NNC(=O)Nc1cccc(C(F)(F)F)c1`, which growth is on record?
**A.** 33.2%

**Q.** With `CC(=O)Oc1ccccc1C(=O)Nc1cc(C(C)C)ccc1C` as the compound, how does the growth read?
**A.** 18%

**Q.** How did the growth turn out when `N#Cc1c(-c2ccc(Cl)cc2)nc(SCc2ccc(F)cc2)nc1N1CCNCC1` was run?
**A.** 99.3%

**Q.** Which growth does the source give for `COc1ccc(NC(=O)c2sc3nc(-c4cnccn4)cc(-c4cccs4)c3c2N)cc1` here?
**A.** 84.3%

**Q.** `CNC(=O)c1cc(-c2ccc(NC(=O)Nc3ccc(N4CCN(C)CC4)c(C(F)(F)F)c3)cc2)nc2cccnc12` was tested. Which growth did it give?
**A.** -92.2% (active)

**Q.** `O=C(CSc1nccc(=O)[nH]1)Nc1ccc(-c2nc3ccccc3[nH]2)cc1` was tested. Which growth did it give?
**A.** 98.9%

**Q.** With `O=C1c2c(c3c4cccnc4[nH]c3c3ccc4ccccc4c23)C(=O)N1CCO` as the compound, how does the growth read?
**A.** 102%

**Q.** With `CN1CCN(Cc2ccc(NC(=O)c3cncc(C#Cc4cnc5ccc(N6CCSCC6)nn45)c3)cc2C(F)(F)F)CC1` as the compound, how does the growth read?
**A.** -48.1% (active)
